Assay results from PubChem BioAssay AID1159580 (chemical genetic matrix, 2015).
Hit rate of the full screen: of about 5,500 compounds, about 2,000 (36%) were called active. Not shown: some 18% with an inconclusive outcome. No stated cut-off is given here; in the data, active means normalized growth mostly below about 0.91 (no sharp cut-off); inconclusive means no clear call, values can overlap the other calls; inactive means mostly above about 0.92. This is one part of the list.

Assay: chemical genetic growth profiling, strain panel (AID 1159580);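 further: tested at 20 µM; growth read once vehicle control cultures reached saturation at 30 °C; 1 = growth at the plate median or of vehicle wells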
Settings: growth OD

Measured: normalized growth

CC(=O)[C@@]1(O)CCC2C3C[C@H](C)C4=CC(=O)C=CC4(C)[C@@]3(F)[C@@H](O)C[C@@]21C (stereo partly drawn)
inactive: S. cerevisiae deletion strains, locus YJR066W, strain TOR1, stronger effect = lower value 0.936 | S. cerevisiae deletion strains, locus YKL009W, strain mrt4, stronger effect = lower value 1.01 | S. cerevisiae deletion strains, locus YKL068W, stronger effect = lower value 1.01 | S. cerevisiae deletion strains, locus YKL085W, strain MDH1 (second series), stronger effect = lower value 1.01 | S. cerevisiae deletion strains, locus YKL085W, strain MDH1, stronger effect = lower value 1.01 | S. cerevisiae deletion strains, locus YKL160W, strain elf1, stronger effect = lower value 0.976 | S. cerevisiae deletion strains, locus YKL190W, strain CNB1, stronger effect = lower value 0.988 | S. cerevisiae deletion strains, locus YKR001C, strain vps1, stronger effect = lower value 0.987 | S. cerevisiae deletion strains, locus YKR026C, strain gcn3, stronger effect = lower value 0.982 | S. cerevisiae deletion strains, locus YKR091W, strain srl3, stronger effect = lower value 0.956 | S. cerevisiae deletion strains, locus YLL001W, strain dnm1, stronger effect = lower value 1.01 | S. cerevisiae deletion strains, locus YLL026W, stronger effect = lower value 0.979 | S. cerevisiae deletion strains, locus YLL041C, strain sdh2, stronger effect = lower value 0.988 | S. cerevisiae deletion strains, locus YLR027C, strain aat2, stronger effect = lower value 0.978 | S. cerevisiae deletion strains, locus YLR039C, strain RIC1, stronger effect = lower value 1.03 | S. cerevisiae deletion strains, locus YLR058C, strain SHM2, stronger effect = lower value 1.01 | S. cerevisiae deletion strains, locus YLR102C, strain apc9, stronger effect = lower value 1 | S. cerevisiae deletion strains, locus YLR113W, strain HOG1, stronger effect = lower value 0.988 | S. cerevisiae deletion strains, locus YLR221C, strain rsa3, stronger effect = lower value 0.968 | S. cerevisiae deletion strains, locus YLR258W, strain gsy2, stronger effect = lower value 0.971 | S. cerevisiae deletion strains, locus YLR262C, strain YPT6 (second series), stronger effect = lower value 0.981 | S. cerevisiae deletion strains, locus YLR262C, strain YPT6, stronger effect = lower value 0.98 | S. cerevisiae deletion strains, locus YLR268W, strain sec22, stronger effect = lower value 0.991 | S. cerevisiae deletion strains, locus YLR320W, strain mms22, stronger effect = lower value 0.962 | S. cerevisiae deletion strains, locus YLR330W, strain CHS5, stronger effect = lower value 1 | S. cerevisiae deletion strains, locus YLR342W, strain FKS1 (second series), stronger effect = lower value 0.992 | S. cerevisiae deletion strains, locus YLR342W, strain FKS1, stronger effect = lower value 0.979 | S. cerevisiae deletion strains, locus YLR357W, strain rsc2, stronger effect = lower value 0.951 | S. cerevisiae deletion strains, locus YLR370C, strain arc18, stronger effect = lower value 0.982 | S. cerevisiae deletion strains, locus YLR371W, strain rom2, stronger effect = lower value 1 | S. cerevisiae deletion strains, locus YLR384C, strain iki3, stronger effect = lower value 0.981 | S. cerevisiae deletion strains, locus YLR418C, strain cdc73, stronger effect = lower value 1.02 | S. cerevisiae deletion strains, locus YML016C, strain PPZ1, stronger effect = lower value 1 | S. cerevisiae deletion strains, locus YML032C, strain rad52, stronger effect = lower value 0.996 | S. cerevisiae deletion strains, locus YML120C, strain ndi1, stronger effect = lower value 0.954 | S. cerevisiae deletion strains, locus YML124C, strain tub3, stronger effect = lower value 1.01 | S. cerevisiae deletion strains, locus YMR058W, strain fet3, stronger effect = lower value 0.983 | S. cerevisiae deletion strains, locus YMR078C, strain ctf18, stronger effect = lower value 1 | S. cerevisiae deletion strains, locus YMR125W, strain sto1, stronger effect = lower value 0.965 | S. cerevisiae deletion strains, locus YMR129W, stronger effect = lower value 0.964 | S. cerevisiae deletion strains, locus YMR205C, strain PFK2, stronger effect = lower value 0.975 | S. cerevisiae deletion strains, locus YMR223W, strain ubp8, stronger effect = lower value 1.04 | S. cerevisiae deletion strains, locus YMR231W, strain pep5, stronger effect = lower value 0.973 | S. cerevisiae deletion strains, locus YMR307W, strain GAS1, stronger effect = lower value 0.976 | S. cerevisiae deletion strains, locus YNL067W, strain RPL9B, stronger effect = lower value 0.993 | S. cerevisiae deletion strains, locus YNL071W, strain lat1, stronger effect = lower value 0.972 | S. cerevisiae deletion strains, locus YNL128W, strain TEP1, stronger effect = lower value 1.01 | S. cerevisiae deletion strains, locus YNL153C, strain GIM3, stronger effect = lower value 0.992 | S. cerevisiae deletion strains, locus YNL183C, strain NPR1, stronger effect = lower value 0.942 | S. cerevisiae deletion strains, locus YNL209W, strain ssb2, stronger effect = lower value 0.98 | S. cerevisiae deletion strains, locus YNL233W, strain BNI4, stronger effect = lower value 1 | S. cerevisiae deletion strains, locus YNL248C, strain rpa49, stronger effect = lower value 0.914 | S. cerevisiae deletion strains, locus YNL250W, strain rad50, stronger effect = lower value 1.03 | S. cerevisiae deletion strains, locus YNL271C, strain bni1, stronger effect = lower value 1.02 | S. cerevisiae deletion strains, locus YNL298W, strain CLA4, stronger effect = lower value 0.999 | S. cerevisiae deletion strains, locus YNL307C, strain MCK1, stronger effect = lower value 1.02 | S. cerevisiae deletion strains, locus YNL322C, strain KRE1 (second series), stronger effect = lower value 0.955 | S. cerevisiae deletion strains, locus YNR049C, strain mso1, stronger effect = lower value 0.951 | S. cerevisiae deletion strains, locus YNR052C, strain pop2, stronger effect = lower value 1.01 | S. cerevisiae deletion strains, locus YOL012C, strain htz1 0.807 | S. cerevisiae deletion strains, locus YOL147C, strain pex11, stronger effect = lower value 1.01 | S. cerevisiae deletion strains, locus YOR001W, strain rrp6, stronger effect = lower value 0.971 | S. cerevisiae deletion strains, locus YOR061W, strain CKA2, stronger effect = lower value 1.01 | S. cerevisiae deletion strains, locus YOR069W, strain VPS5, stronger effect = lower value 1 | S. cerevisiae deletion strains, locus YOR070C, strain gyp1, stronger effect = lower value 0.986 | S. cerevisiae deletion strains, locus YOR080W, strain dia2, stronger effect = lower value 0.975 | S. cerevisiae deletion strains, locus YOR083W, strain WHI5, stronger effect = lower value 0.974 | S. cerevisiae deletion strains, locus YOR106W, strain vam3, stronger effect = lower value 0.977 | S. cerevisiae deletion strains, locus YOR136W, strain idh2, stronger effect = lower value 1 | S. cerevisiae deletion strains, locus YOR144C, strain elg1, stronger effect = lower value 1 | S. cerevisiae deletion strains, locus YOR184W, strain ser1, stronger effect = lower value 1.01 | S. cerevisiae deletion strains, locus YOR231W, strain MKK1, stronger effect = lower value 1 | S. cerevisiae deletion strains, locus YOR265W, strain rbl2, stronger effect = lower value 0.974 | S. cerevisiae deletion strains, locus YOR270C, strain vph1, stronger effect = lower value 0.926 | S. cerevisiae deletion strains, locus YOR290C, strain snf2, stronger effect = lower value 0.944 | S. cerevisiae deletion strains, locus YOR316C, strain cot1, stronger effect = lower value 1.01 | S. cerevisiae deletion strains, locus YPL051W, strain arl3, stronger effect = lower value 0.985 | S. cerevisiae deletion strains, locus YPL055C, strain LGE1, stronger effect = lower value 0.993 | S. cerevisiae deletion strains, locus YPL078C, strain atp4, stronger effect = lower value 0.992 | S. cerevisiae deletion strains, locus YPL106C, strain sse1, stronger effect = lower value 0.922 | S. cerevisiae deletion strains, locus YPL240C, strain hsp82, stronger effect = lower value 0.975 | S. cerevisiae deletion strains, locus YPL256C, strain CLN2, stronger effect = lower value 0.981 | S. cerevisiae deletion strains, locus YPR119W, strain clb2, stronger effect = lower value 1.01 | S. cerevisiae deletion strains, locus YPR141C, strain kar3, stronger effect = lower value 1.01 | S. cerevisiae deletion strains, locus YPR163C, strain tif3, stronger effect = lower value 1.01 | S. cerevisiae deletion strains, locus YPR167C, strain met16, stronger effect = lower value 1.02 | S. cerevisiae deletion strains, strain wtn01, stronger effect = lower value 1.01 | S. cerevisiae strains, strain wild type, stronger effect = lower value 0.987
